Experimental data from PubChem BioAssay (Tox21).
Records with an inconclusive call do not appear. The source made the active and inactive calls. Unless noted, the call rests on the fitted dose curve; in most records, active means well fitted curve in the direction sought with a large enough effect in the repeat runs; inconclusive means weak or mixed curves; inactive means flat fitted curve, though single readings scatter.

Tests used:
[1] = qHTS assay to test for compound auto fluorescence at 535 nm (green) in HEK293 cells (AID 720680)
[2] = qHTS assay to test for compound auto fluorescence at 460 nm (blue) in HEK293 cell free culture (AID 720681)
Procedure, shortened: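 Blue fluorescence (Ex 405/Em 460 nm, triamterene-equivalent) was read immediately after pin transfer of compound or DMSO into medium (DMEM, 10% FBS) without cells.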

[3] = qHTS assay to test for compound auto fluorescence at 535 nm (green) in HEK293 cell free culture (AID 720682)
Procedure, shortened: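 Each library compound, or DMSO control, is added by pintool to medium alone, comprising DMEM and 10% FBS. Emission at 535 nm following 485 nm excitation is quantified against fluorescein.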

[4] = qHTS assay to test for compound auto fluorescence at 590 nm (red) in HEK293 cell free culture (AID 720683)
Procedure, shortened: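 Red-channel autofluorescence of compounds in culture medium (DMEM, 10% FBS), no cells, measured at 540/590 nm. Rose Bengal sodium is the reference fluorophore for equivalence.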

[5] = qHTS assay to test for compound auto fluorescence at 460 nm (blue) in HepG2 cell free culture (AID 720685)
Procedure, shortened: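 Compound (23 nL) or DMSO pinned into cell-free MEM with 10% FBS; blue fluorescence read at 405/460 nm excitation/emission, expressed as auto-fluorescence equivalency to triamterene.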

[6] = qHTS assay to test for compound auto fluorescence at 460 nm (blue) in HepG2 cells (AID 720687)
Procedure, shortened: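 Blue-channel autofluorescence (Ex/Em 405/460 nm, triamterene-equivalent) was measured after 1 hr compound exposure at 37 C, 5% CO2. Cells were HepG2, plated overnight at 37 C in MEM plus 10% FBS.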

[7] = target: Glucocorticoid receptor (Homo sapiens) (UniProt P04150); assay: qHTS assay to identify small molecule agonists of the glucocorticoid receptor (GR) signaling pathway (AID 720691; active means well fitted activation curve with a large enough effect in the signal ratio in the repeat runs, not every such curve was filed as active; the % refers to the signal ratio; further: potency means the concentration at half of the fitted maximal effect); conditions: GR-bla HeLa, beta-lactamase reporter ratio, 18 h; activation: at 62.4 µM (top of the series)
Chain of Glucocorticoid receptor (Homo sapiens) (P04150 whole entry, looked up): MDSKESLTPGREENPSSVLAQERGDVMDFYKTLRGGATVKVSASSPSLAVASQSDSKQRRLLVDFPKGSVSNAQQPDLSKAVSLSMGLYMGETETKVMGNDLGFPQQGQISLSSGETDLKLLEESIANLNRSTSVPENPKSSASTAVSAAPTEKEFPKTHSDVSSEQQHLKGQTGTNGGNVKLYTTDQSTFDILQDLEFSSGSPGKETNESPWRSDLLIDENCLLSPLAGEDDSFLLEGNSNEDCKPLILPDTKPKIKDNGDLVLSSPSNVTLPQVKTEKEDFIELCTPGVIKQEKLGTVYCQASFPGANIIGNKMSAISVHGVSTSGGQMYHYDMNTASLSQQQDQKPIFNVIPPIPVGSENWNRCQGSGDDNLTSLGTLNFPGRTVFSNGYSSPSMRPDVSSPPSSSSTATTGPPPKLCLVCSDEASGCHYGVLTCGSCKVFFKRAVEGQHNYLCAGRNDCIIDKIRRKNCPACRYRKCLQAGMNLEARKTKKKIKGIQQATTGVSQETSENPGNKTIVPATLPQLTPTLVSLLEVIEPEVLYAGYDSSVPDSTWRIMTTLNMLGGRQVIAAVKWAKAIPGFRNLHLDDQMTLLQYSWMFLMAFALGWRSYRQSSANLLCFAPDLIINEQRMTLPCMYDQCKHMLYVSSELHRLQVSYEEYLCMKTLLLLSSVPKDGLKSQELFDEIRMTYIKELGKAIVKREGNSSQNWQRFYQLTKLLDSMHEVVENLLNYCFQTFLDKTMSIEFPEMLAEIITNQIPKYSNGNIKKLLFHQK
Procedure, shortened: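 Beta-lactamase reporter activity, read as fluorescence intensity, was measured in GR-bla HeLa cells exposed to compounds for 18 h at 37 C and then loaded with LiveBLAzer B/G FRET substrate for 2 h at room temperature.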

[8] = target: Glucocorticoid receptor (Homo sapiens) (UniProt P04150); assay: qHTS assay to identify small molecule antagonists of the glucocorticoid receptor (GR) signaling pathway (AID 720692; active means well fitted inhibition curve with a large enough effect in the signal ratio in the repeat runs, not every such curve was filed as active; the % refers to the signal ratio; further: potency means the concentration at half of the fitted maximal effect)
Procedure, shortened: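 Fluorescence from cleaved LiveBLAzer B/G FRET substrate reports GRE-driven beta-lactamase in HeLa cells; compounds are tested against 5 nM dexamethasone (final) over 18 h at 37 C, substrate incubation 2 h at room temperature.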

[9] = qHTS assay to test for compound auto fluorescence at 535 nm (green) in HepG2 cell free culture (AID 720686)
On the % scale 0 is the no-effect control and ±100 the full control effect.

CCCN(CCc1cccs1)[C@H]1CCc2c(O)cccc2C1
inactive: Potency [1] | Potency [2] | Potency [3] | Potency [4] | Potency [5] | Potency [6] | Potency [7] | Potency [8]

CNCC[C@H](Oc1cccc2ccccc12)c1cccs1
inactive: Potency [1] | Potency [2] | Potency [3] | Potency [4] | Potency [5] | Potency [9] | Potency [6] | Potency [7]

CCCCOC(=O)C(C)CC (stereo not given)
inactive: Potency [1] | Potency [2] | Potency [3] | Potency [4] | Potency [5] | Potency [9] | Potency [6] | Potency [7]

CCO[Si](CCCSSSSCCC[Si](OCC)(OCC)OCC)(OCC)OCC
inactive: Potency [1] | Potency [2] | Potency [3] | Potency [4] | Potency [5] | Potency [9] | Potency [6] | Potency [7] | Potency [8]

CCN(CC)CCNc1ccc(CO)c2sc3ccccc3c(=O)c12
active: Potency [7] 19 µM
inactive: Potency [1] | Potency [2] | Potency [3] | Potency [4] | Potency [5] | Potency [9]

CC(C)(C)C1=CC(=O)C=C(C(C)(C)C)C1=O
inactive: Potency [1] | Potency [2] | Potency [3] | Potency [4] | Potency [5] | Potency [9] | Potency [7]

O=C1OC(OC(=O)c2cccnc2Nc2cccc(C(F)(F)F)c2)c2ccccc21 (stereo not given)
inactive: Potency [1] | Potency [2] | Potency [3] | Potency [4] | Potency [5] | Potency [9] | Potency [6] | Potency [7] | Potency [8]

CCCCCCCCCCOCC(O)CN (stereo not given)
active: Potency [8] 26.8 µM
inactive: Potency [1] | Potency [2] | Potency [3] | Potency [4] | Potency [5] | Potency [6]

CC(C)OC(=O)c1cc(C(=O)OC(C)C)cc([N+](=O)[O-])c1
inactive: Potency [1] | Potency [2] | Potency [3] | Potency [4] | Potency [5] | Potency [9] | Potency [6] | Potency [7]

CO[C@H]1C=CO[C@@]2(C)Oc3c(C)c(O)c4c(O)c(cc(O)c4c3C2=O)NC(=O)/C(C)=C\C=C/[C@H](C)[C@H](O)[C@@H](C)[C@@H](O)[C@@H](C)[C@H](OC(C)=O)[C@@H]1C
inactive: Potency [1] | Potency [2] | Potency [3] | Potency [4] | Potency [5] | Potency [9] | Potency [6]

CCCCCCCCCCCCCCNCCO
inactive: Potency [1] | Potency [2] | Potency [3] | Potency [4] | Potency [5] | Potency [9] | Potency [6]

C=CC(=O)OCC(O)COc1ccccc1 (stereo not given)
inactive: Potency [1] | Potency [2] | Potency [3] | Potency [4] | Potency [5] | Potency [6]

Oc1c(Br)cc(Br)c2cccnc12
inactive: Potency [1] | Potency [2] | Potency [3] | Potency [4] | Potency [5] | Potency [6]

CCCCCCCC/C=C\CCCCCCCC(=O)N(C)CC(=O)O
inactive: Potency [1] | Potency [2] | Potency [3] | Potency [4] | Potency [5] | Potency [6]

CCC(C)(C)c1cc(O)c(C(C)(C)CC)cc1O
inactive: Potency [1] | Potency [2] | Potency [3] | Potency [4] | Potency [5] | Potency [9] | Potency [6] | Potency [7]

CCCCCCCC/C=C/CCCOC(C)=O
inactive: Potency [1] | Potency [2] | Potency [3] | Potency [4] | Potency [5] | Potency [6] | Potency [7]

CCCCCCCCCCCCCCCC
inactive: Potency [1] | Potency [2] | Potency [3] | Potency [4] | Potency [5] | Potency [7] | Potency [8]

Cc1cccc(C)c1NC(=O)CN1CCN(CCCC(c2ccc(F)cc2)c2ccc(F)cc2)CC1
inactive: fluorescence, % of fluorescein [1] 0.0034% [at 18.6 µM] | fluorescence, % of fluorescent control [2] -0.178% [at 18.6 µM] | activity change [3] 0.0074% [at 18.6 µM, active compounds read high] | fluorescence, % of fluorescent control [4] -0.297% [at 18.6 µM] | fluorescence, % of fluorescent control [5] -0.0263% [at 18.6 µM] | fluorescence, % of fluorescent control [6] -0.0418% [at 18.6 µM]

C=CC(=O)OCCOCC(CC)(COCCOC(=O)C=C)COCCOC(=O)C=C
active: Potency [8] 22.8 µM
inactive: Potency [1] | Potency [2] | Potency [3] | Potency [4] | Potency [5] | Potency [6]

COC(=O)CC#N
inactive: Potency [1] | Potency [2] | Potency [3] | Potency [4] | Potency [5] | Potency [9] | Potency [6]
